Assay [1] is described as follows: Nuclear factor erythroid 2-related factor 2/antioxidant responsive element (Nrf2/ARE) small molecule agonists: qHTS cell viability counter screen in human keratinocytes (AID 1919968; active = well fitted cell-killing curve with a large enough effect in the repeat runs; note: nearly all actives have a fitted effect of over 55% in size; note: potency is the fitted concentration of half-maximal effect). In a few lines: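 Cells of the KeratinoSens line were plated at 1,500 per well and left for 5 h before compound transfer from DMSO stocks. After a 23 h incubation (37 C, 5% CO2), CellTiter-Fluor was added. Signal was taken as fluorescence intensity 1 h later.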

Assay [2] can be described thus: Nuclear factor erythroid 2-related factor 2/antioxidant responsive element (Nrf2/ARE) small molecule agonists: luciferase reporter gene qHTS assay in human keratinocytes (AID 1919969). Note: nearly all actives have a fitted effect of over 35% in size. In general terms: In a reporter assay the amount or activity of a reporter protein is the signal.
Assay [3] deals with Gonadotropin-releasing hormone receptor (Homo sapiens) (UniProt P30968). Briefly: Human gonadotropin-releasing hormone receptor (GnRHR) small molecule agonists, calcium flux assay in GnRHR-HEK293 cells (AID 1920063). Note: nearly all actives have a fitted effect of over 35% in size. In a few lines: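 Compounds dissolved in DMSO are pin-transferred onto dye-loaded GnRHR-HEK293 cells, which were seeded 18 h before at 37 C/5% CO2. Calcium signal is read as fluorescence intensity at 1 s intervals for 3 min.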
Gonadotropin-releasing hormone receptor (Homo sapiens), sequence (P30968 whole entry, looked up): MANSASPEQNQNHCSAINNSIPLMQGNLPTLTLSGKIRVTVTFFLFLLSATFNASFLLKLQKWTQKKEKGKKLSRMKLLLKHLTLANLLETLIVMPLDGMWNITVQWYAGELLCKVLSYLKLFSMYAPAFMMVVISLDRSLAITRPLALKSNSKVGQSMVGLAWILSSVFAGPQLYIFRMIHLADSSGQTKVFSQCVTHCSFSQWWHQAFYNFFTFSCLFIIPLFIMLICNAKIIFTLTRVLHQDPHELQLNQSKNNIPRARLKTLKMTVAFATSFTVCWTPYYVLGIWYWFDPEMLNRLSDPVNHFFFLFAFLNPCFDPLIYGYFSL
Background: Calcium flux is commonly read through the fluorescence of an indicator in the cells.

A short description of assay [4]: G protein-coupled receptor (GPCR) small molecule agonists, calcium flux assay: HEK293 wild type cell line counter screen (AID 1920065). In a few lines: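 Tox21 10K compounds, 15 concentrations each in triplicate, pin-transferred in DMSO onto dye-loaded cells; kinetic read at 480/540 nm for 3 min, 1 s intervals.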
A short description of assay [5]: p53 small molecule agonists, cell-based qHTS assay with human liver microsomes (AID 1963577).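 Note: p53 response element beta-lactamase reporter cells with liver microsomes plus NADPH.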 In a few lines:
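Reporter activation was measured by LiveBLAzer fluorescence intensity in p53RE-bla cells, which had been exposed to compounds for 16 h at 37 C alongside 0.5 mg/mL human liver microsomes and 0.5 mg/mL NADPH (final concentrations).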
(qHTS replaces the single test concentration by a dilution series.)

Assay [6] in a line: p53 small molecule agonists, cell-based qHTS assay with rat liver microsomes (AID 1963578). In a few lines: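 Compound in DMSO added to p53RE-bla cells 5 h post-plating; rat microsomes/NADPH 0.5 mg/mL final; 16 h, 37 C; LiveBLAzer 2 h RT.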
A short description of assay [7]: p53 small molecule agonists, cell-based qHTS assay with human liver microsomes: qHTS cell viability counter screen (AID 1963579). Note: nearly all actives have a fitted effect of over 45% in size. Note: potency is the fitted concentration of half-maximal effect. In a few lines: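 HLM-supplemented (0.5 mg/mL final) and NADPH-supplemented (0.5 mg/mL final) p53RE-bla cultures, 4,000 cells per well, were dosed with compounds in DMSO for 16 h at 37 C; luminescent ATP detection (CellTiter-Glo, 30 min, room temperature) quantified surviving cells.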

The nature of assay [8]: p53 small molecule agonists, cell-based qHTS assay with rat liver microsomes: qHTS cell viability counter screen (AID 1963580). Note: nearly all actives have a fitted effect of over 45% in size. Note: potency is the fitted concentration of half-maximal effect. In a few lines: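 Counter screen for cytotoxicity under metabolic activation: rat liver microsomes and NADPH, 0.5 mg/mL final each, added with compounds to p53RE-bla HCT-116 cells; 16 h at 37 C, then ATP luminescence read.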
Assay [9] in a line: p53 small molecule agonists, cell-based qHTS assay: qHTS cell viability counter screen (AID 1963581). Note: nearly all actives have a fitted effect of over 45% in size. Note: potency is the fitted concentration of half-maximal effect. In a few lines:
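ATP content measured by luminescence in HCT-116 p53RE-bla cells treated 16 h at 37 C, same wells as the reporter screen.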

A short description of assay [10]: p53 small molecule agonists, cell-based qHTS assay (AID 1963582; active = well fitted activation curve with a large enough effect in the signal ratio in the repeat runs, not every such curve was filed as active; the % refers to the signal ratio). In a few lines:
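16 h compound exposure (37 C) of p53 response element–bla cells, preceded by 5 h recovery at 37 C/5% CO2; read-out via LiveBLAzer B/G FRET substrate, 2 h RT, fluorescence intensity.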

Assay [11] in a line: cAMP Responsive Elements (CRE) small molecule agonists, cell-based qHTS assay (AID 1963590). In a few lines:
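HEK 293T cells stably bearing CRE-bla were plated at 2,000 cells per well and rested 18 h. Compounds, positive controls or DMSO were added for 3 h at 37 C. LiveBLAzer B/G substrate was then loaded for 2 h at room temperature.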

Assay [12] is described as follows: cAMP Responsive Elements (CRE) small molecule antagonists, cell-based qHTS assay (AID 1963591; active = well fitted inhibition curve with a large enough effect in the signal ratio in the repeat runs, not every such curve was filed as active; the % refers to the signal ratio). In a few lines: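 First, CRE-bla HEK293T cells settled 18 h at 37 C. Next, compound and 0.25 uM final NKH477 were applied for 3 h. Last, LiveBLAzer B/G substrate was loaded for 2 h at room temperature.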
In assay [13] the target is Beta-2 adrenergic receptor (Homo sapiens) (UniProt P07550). Briefly: Adrenergic beta2 receptor (ADRB2) small molecule antagonists, cell-based qHTS assay (AID 1963592). Note: series mostly up to about 92 µM; nearly all actives have a fitted effect of over 50% in size. In a few lines: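 Assay format: CHO-ADRB2 cells, 18-20hr seeding at 37C/5% CO2, then compound plus 1nM isoproterenol agonist mix for 0.5hr RT. Homogeneous time-resolved fluorescence cAMP detection after 1hr, expressed as 665/615 nm ratio.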
Beta-2 adrenergic receptor (Homo sapiens), sequence (P07550 whole entry, looked up): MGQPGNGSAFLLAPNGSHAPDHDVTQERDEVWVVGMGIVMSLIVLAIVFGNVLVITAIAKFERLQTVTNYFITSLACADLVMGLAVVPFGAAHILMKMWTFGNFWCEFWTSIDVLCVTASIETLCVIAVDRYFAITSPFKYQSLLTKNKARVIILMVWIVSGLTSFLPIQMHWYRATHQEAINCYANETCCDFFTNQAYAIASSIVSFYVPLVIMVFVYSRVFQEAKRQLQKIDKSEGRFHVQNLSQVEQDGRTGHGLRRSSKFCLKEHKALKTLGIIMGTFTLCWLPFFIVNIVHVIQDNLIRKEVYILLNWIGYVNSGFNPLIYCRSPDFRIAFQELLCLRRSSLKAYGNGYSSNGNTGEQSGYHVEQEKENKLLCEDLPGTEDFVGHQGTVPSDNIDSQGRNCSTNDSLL

Assay [14] has as its target D(2) dopamine receptor (Homo sapiens) (UniProt P14416). Briefly: Dopamine D2 receptor (DRD2) small molecule agonists, cell-based qHTS assay (AID 1963594). Note: nearly all actives have a fitted effect of over 35% in size. In a few lines: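 HEK293 cells stably expressing DRD2 were cultured 24 h at 37 C, then given Ro20-1724 (0.1 mM final) and compounds for 10 min at room temperature. NKH477 (200nM) was then added for 30 min. cAMP was read by HTRF.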

Assay [15] has the same target. Briefly: Dopamine D2 receptor (DRD2) small molecule antagonists, cell-based qHTS assay (AID 1963595; active = well fitted inhibition curve with a large enough effect in the signal ratio in the repeat runs, with a control signal flat; the % refers to the signal ratio). In a few lines: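 Human DRD2 antagonist qHTS measuring cAMP by HTRF. The cells are exposed to compound for 10 min, then to NKH477 (200 nM) and quinpirole (12 nM) for 30 min at RT, with Ro20-1724 (0.1 mM) present throughout.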
Assay [16] deals with 5-hydroxytryptamine receptor 2A (Homo sapiens) (UniProt P28223). Kind of assay: 5-hydroxytryptamine receptor 2A (HTR2A) small molecule antagonists, cell-based qHTS assay (AID 1963586). Note: nearly all actives have a fitted effect of over 45% in size. Note: potency is the fitted concentration of half-maximal effect. In a few lines:
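CHO cells stably expressing human HTR2A were plated for 18 h at 37 C, then loaded with calcium dye for 1 h. Compounds were preincubated 5 min at room temperature before DOI (4 nM solution) was added. Kinetic fluorescence was read for 3 min.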

Assay [17] shares this target. Briefly: 5-hydroxytryptamine receptor 2A (HTR2A) small molecule agonists, cell-based qHTS assay (AID 1963587). Note: nearly all actives have a fitted effect of over 30% in size. In a few lines:
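HTR2A-CHO cells, plated 18 h at 37 C/5% CO2, dye-loaded 1 h at 37 C; compounds in DMSO added by pin tool (agonist mode). Intracellular calcium flux read as kinetic fluorescence on FDSS over 2 min at 1 s intervals.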

Assay [18] concerns the target Muscarinic acetylcholine receptor M1 (Homo sapiens) (UniProt P11229). Briefly: Cholinergic receptor muscarinic 1 (CHRM1) small molecule antagonists, cell-based qHTS assay (AID 1963588). Note: nearly all actives have a fitted effect of over 40% in size. In a few lines:
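Compounds were tested at 15 concentrations in three independent runs. Dye-loaded CHRM1-CHO cells were exposed 5 min at room temperature before stimulation by acetylcholine added at 50nM. Intracellular calcium was read kinetically on FDSS for 3 min.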

Assay [19] has the same target. Kind of assay: Cholinergic receptor muscarinic 1 (CHRM1) small molecule agonists, cell-based qHTS assay (AID 1963589). Note: nearly all actives have a fitted effect of over 35% in size. In a few lines:
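Homogeneous fluorescence calcium flux, agonist mode. Human M1-expressing CHO cells; compound dosed at 15 concentrations, three independent runs; signal sampled every 1 sec.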

Molecules are shown by their SMILES. Unmarked numbers belong to inactive results. Results filed as inconclusive are left out. Active and inactive are the calls of the source. Unless noted, calls come from the whole dose curve.
% is set by controls: 0 for no effect and ±100 for the full control effect.

Muscarinic acetylcholine receptor M1 (Homo sapiens), sequence (P11229 whole entry, looked up): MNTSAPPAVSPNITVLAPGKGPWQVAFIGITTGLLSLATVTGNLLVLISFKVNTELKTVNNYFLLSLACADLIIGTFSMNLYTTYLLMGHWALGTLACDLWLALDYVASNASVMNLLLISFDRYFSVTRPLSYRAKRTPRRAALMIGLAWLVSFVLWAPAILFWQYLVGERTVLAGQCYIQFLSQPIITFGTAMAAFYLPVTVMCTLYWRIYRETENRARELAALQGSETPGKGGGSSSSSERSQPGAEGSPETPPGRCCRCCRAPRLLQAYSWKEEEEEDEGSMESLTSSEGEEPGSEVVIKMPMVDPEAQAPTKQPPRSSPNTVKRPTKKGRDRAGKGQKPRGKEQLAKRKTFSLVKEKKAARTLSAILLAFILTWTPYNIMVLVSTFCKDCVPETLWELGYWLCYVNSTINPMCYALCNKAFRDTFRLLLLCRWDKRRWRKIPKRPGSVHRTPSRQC
D(2) dopamine receptor (Homo sapiens), sequence (P14416 whole entry, looked up): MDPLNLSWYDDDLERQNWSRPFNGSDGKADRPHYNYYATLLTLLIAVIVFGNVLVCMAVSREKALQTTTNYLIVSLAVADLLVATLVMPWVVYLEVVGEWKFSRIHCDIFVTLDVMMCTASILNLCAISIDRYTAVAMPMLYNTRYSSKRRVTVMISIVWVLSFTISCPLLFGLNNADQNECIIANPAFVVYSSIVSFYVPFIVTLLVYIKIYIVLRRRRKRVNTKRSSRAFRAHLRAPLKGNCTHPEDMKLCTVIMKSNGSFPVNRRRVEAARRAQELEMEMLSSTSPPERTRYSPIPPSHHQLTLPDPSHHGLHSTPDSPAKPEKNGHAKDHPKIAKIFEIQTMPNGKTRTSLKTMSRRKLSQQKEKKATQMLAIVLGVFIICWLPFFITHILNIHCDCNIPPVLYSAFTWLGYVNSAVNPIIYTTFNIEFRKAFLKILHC
5-hydroxytryptamine receptor 2A (Homo sapiens), sequence (P28223 whole entry, looked up): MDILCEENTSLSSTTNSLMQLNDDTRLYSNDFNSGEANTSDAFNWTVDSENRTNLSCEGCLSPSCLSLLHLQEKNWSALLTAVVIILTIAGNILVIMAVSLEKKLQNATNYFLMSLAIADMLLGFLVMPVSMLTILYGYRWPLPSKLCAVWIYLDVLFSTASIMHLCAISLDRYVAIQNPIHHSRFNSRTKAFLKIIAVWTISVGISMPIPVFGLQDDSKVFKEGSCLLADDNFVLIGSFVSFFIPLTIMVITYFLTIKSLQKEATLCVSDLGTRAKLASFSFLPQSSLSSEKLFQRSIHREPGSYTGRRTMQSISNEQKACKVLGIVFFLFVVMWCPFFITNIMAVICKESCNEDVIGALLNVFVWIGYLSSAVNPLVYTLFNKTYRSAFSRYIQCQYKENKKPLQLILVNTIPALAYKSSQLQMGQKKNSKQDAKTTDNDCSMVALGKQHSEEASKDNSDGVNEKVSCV

In the case of `CCN(CCO)CCCC(C)Nc1ccnc2cc(Cl)ccc12` (centres undefined), the activity change, negative = cytotoxicity in [1] is -14.6% [at 8.39 µM]; in assay [7], -18.4% [at 5.99 µM]; in assay [8] it was -0.0605% [at 5.99 µM]; in assay [9], 14.7% [at 5.99 µM]. For the same compound, the activity, positive = activation in assay [2] was -5.51% [at 8.39 µM]. Besides, the activity change in assay [3] is -0.334% [at 5.22 µM, hits give high values]. The activation in [4] was -1.14% [at 5.23 µM]; in [5], 9.14% [at 5.99 µM]; in [6], 0.449% [at 5.99 µM]; in assay [10], 0.694% [at 5.99 µM]; in [11] it was 0.273% [at 8.39 µM]; in [14] it was 4.56% [at 8.39 µM]. Further, the results for the activity change, negative = inhibition in assay [12], in [13] and in assay [15] were -1.93% [at 8.39 µM], 1.52% [at 8.39 µM] and 12.2% [at 8.38 µM], respectively.

Regarding `CCCCCCCC/C=C\CCCCCCCCOCCO`, the Potency was 22.4 µM (active) in [1]; 53 µM (active) in [7]; 53 µM (active) in [8]; 21.1 µM (active) in assay [9]; 24.4 µM (active) in assay [16]. In addition, the Potency result in [2], in [3], in assay [5], in [6], in assay [17] and in [18] was “inactive” throughout. The Potency result in assay [13] and in assay [14] was “inactive” in each case. Further, the outcome in assay [4] was inactive.

On to `CN1CCN(c2c(F)cc3c(=O)c(C(=O)O)cn(CCF)c3c2F)CC1`, for which the Potency result in assay [1], in [2], in assay [3], in assay [5], in [6] and in [7] was “inactive” throughout. The Potency entry in assay [8], in assay [9], in [10], in assay [11], in assay [14] and in assay [15] was “inactive” throughout. The result in [4] was inactive.

With `O=C(c1ccc(F)cc1)C1CCN(CCn2c(=O)[nH]c3ccccc3c2=O)CC1`, the Potency entry in assay [1], in assay [2], in assay [3], in assay [5], in assay [6] and in assay [7] was “inactive” in each case. The Potency result in assay [8], in assay [9], in assay [10], in assay [17], in assay [18] and in [19] was “inactive” throughout. For the same compound, the Potency entry in assay [13], in [14] and in [15] was “inactive” in each case. Moreover, in [4], the result was inactive.

In the case of `Nc1nnc(-c2cccc(Cl)c2Cl)c(N)n1`, the Potency entry in [1], in [2], in assay [3], in assay [5], in assay [6] and in assay [7] was “inactive” each time. Besides, the Potency result in assay [8], in [9], in assay [10], in assay [11], in [12] and in assay [14] was “inactive” throughout. For the same compound, the Potency result in assay [15] was “inactive”. In addition, the outcome in assay [4] was inactive.

Consider `Cc1c(C(=O)NCCO)[n+](=O)c2ccccc2n1[O-]`, for which the Potency entry in assay [1], in assay [2], in assay [3], in assay [5], in [6] and in assay [7] was “inactive” in each case. In addition, the Potency entry in assay [8], in assay [9], in assay [10], in assay [16], in [17] and in assay [19] was “inactive” in each case. For the same compound, the Potency entry in assay [11], in assay [12], in assay [13], in assay [14] and in assay [15] was “inactive” in each case. Also, in assay [4], the outcome was inactive.

As to `Cc1ccccc1C#N`, the Potency entry in assay [1], in assay [2], in assay [3], in assay [5], in assay [6] and in assay [7] was “inactive” each time. The Potency entry in assay [8], in [9], in [10], in assay [16], in [17] and in assay [19] was “inactive” throughout. The Potency result in assay [11], in assay [12], in assay [13] and in assay [14] was “inactive” each time. For the same compound, in [4], the result was inactive.

Consider `C=C1CC[C@H]2O[C@]2(C)CC[C@@H]2[C@@H]1CC2(C)C`, for which the Potency entry in [1], in [2], in [3], in assay [5], in [6] and in assay [7] was “inactive” each time. In addition, the Potency entry in assay [8], in assay [9], in [10], in assay [16], in assay [18] and in assay [11] was “inactive” each time. Moreover, the Potency entry in assay [12], in assay [13], in assay [14] and in assay [15] was “inactive” throughout. For the same compound, the outcome in assay [4] was inactive.

Values taken from PubChem BioAssay (Tox21).
